Data reported in PubChem BioAssay (NCI).
This is part of a sample that, as a whole, favours compounds with a hit. Of some 83,000 tested, about 20% had one in any assay.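 Method: cells in 96-well plates; compound added at one concentration; 48 h incubation; percent growth measured; values under 10 scored active.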 Values without a mark were called inactive. Activity calls are given as the source filed them.

Columns and labels:
Assay in all cases: NCI-60 one-dose screen, 48 h (100 = growth as untreated, 0 = no growth, -100 = all killed)
HCT-15 colon = conditions: 10 µM
HT29 colon = conditions: 10 µM
SNB-75 CNS = conditions: 10 µM
SNB-19 CNS = conditions: 10 µM
U251 CNS = conditions: 10 µM
PC-3 prostate = conditions: 10 µM
UACC-62 melanoma = conditions: 10 µM unless noted
LOX IMVI melanoma = conditions: 10 µM
SK-MEL-28 melanoma = conditions: 10 µM
SK-MEL-5 melanoma = conditions: 10 µM

SMILES | growth (HCT-15 colon) [%] | growth (HT29 colon) | growth (SNB-75 CNS) | growth (SNB-19 CNS) [%] | growth (U251 CNS) [%] | growth (PC-3 prostate) | growth (UACC-62 melanoma) [%] | growth (LOX IMVI melanoma) [%] | growth (SK-MEL-28 melanoma) [%] | growth (SK-MEL-5 melanoma) [%]
O=S(=O)(O)c1ccc(O)c2ccccc12 | 113 | 110% | 88.1% | 97.8 | 107 | 92% | 101 | 92.7 | 109 | 
CCCCC(O)c1ccccc1 (stereo unspecified) | 102 | -11.4% (active) | 92.2% | 110 | 98.4 | 97.9% | 108 | 96.4 | 119 | 
CCC(C)(C)C1CCC(O)CC1 (stereo unspecified) | 88.9 | 97.5% | 100% | 100 | 107 | 99.2% | 98.2 | 91.1 | 114 | 
CC1CCC(C(=O)O)N1 (stereo unspecified) | 110 | 94.1% | 83.3% | 102 | 96 | 99.2% | 98.1 | 99.2 | 95.4 | 102
CC(C)(O)C#CC#CC(C)(C)O | 97.7 | 97.8% | 94% | 112 | 98 | 99.3% | 111 | 97 | 99.4 | 
C[C@@H](c1ccccc1)[C@@H](C(=O)O)c1ccccc1 | 95.4 | 103% | 88.4% | 92.4 | 93.1 | 94.5% |  | 98.4 | 108 | 98.2
COc1cc(CN)ccc1O | 111 | 91.8% | 88.8% | 94.9 | 96 | 100% | 90.1 | 89.8 | 117 | 102
CC(C)(N)COS(=O)(=O)O | 103 | 113% | 91.5% | 93 | 103 | 95.9% | 102 | 113 | 96.3 | 
NC(C(=O)O)c1ccc([N+](=O)[O-])cc1 (stereo unspecified) | 95.7 | 149% | 78.9% | 99.6 | 115 |  | 97.3 | 101 | 101 | 105
O=[N+]([O-])c1ccc(N=Nc2ccc(O)c3ccccc23)cc1 | 41.2 | 79.1% | 68.8% | 39.8 | 15.4 | 14.9% |  | 18.4 | 69 | 28.7
CC(C)(C)c1cc(O)c(C(C)(C)C)cc1O | 97.9 | 98.3% | 92.7% | 49.2 | 75.2 | 76.3% |  | 98.1 | 94.4 | 67.8
C=CC(=O)OCCCCCCCC | 95 | 124% | 91.2% | 101 | 98.8 | 106% | 102 | 101 | 110 | 
CCc1nc(N)nc(N)c1-c1ccc(Cl)cc1 | 34.1 | 47.5% | 77% | 88.4 | 46.3 | 60.5% |  | 31.2 | 94.1 | 24.3
N#C/C(=C\c1cc(O)c(O)c(O)c1)C(N)=O | 88.6 | 103% | -17.7% (active) | 101 | 93 | 46.5% | 98.1 | 92.3 |  | 
C=CCc1cc(C(C)=O)cc(OC)c1O | 119 | 108% | 89.2% | 105 | 103 | 106% | 97.8 | 100 | 110 | 
NCC(=O)CCC(=O)O | 106 | 104% | 104% | 113 | 96.7 | 100% | 114 | 99.6 | 103 | 

SMILES | growth (HCT-15 colon) [%] | growth (HT29 colon) | growth (SNB-75 CNS) | growth (SNB-19 CNS) [%] | growth (U251 CNS) [%] | growth (PC-3 prostate) | growth (UACC-62 melanoma) [%] | growth (LOX IMVI melanoma) [%] | growth (SK-MEL-28 melanoma) [%] | growth (SK-MEL-5 melanoma) [%]
COc1cc(C(=O)NC(=S)Nc2ccc3ccccc3c2)cc(OC)c1OC | 87.4 | 100% | 92% | 107 | 102 | 82.4% | 36.5 | 91 | 98.1 | 
O=C(/C=C\c1ccc(O)cc1)c1ccccc1 | 88.5 | 86.8% | 81.4% | 104 | 80.7 | 90.6% | 94.8 | 94.4 | 103 | 97.3
Cc1c(O)cccc1O | 116 | 106% | 99.1% | 97.6 | 98.7 | 96.9% | 94.9 | 106 | 122 | 
O=C(O)c1ccnc(Br)c1 | 106 | 110% | 89.5% | 103 | 100 | 86.1% | 106 | 107 | 111 | 
O=C(N/N=C\c1cc(Br)cc(Br)c1O)N/N=C/c1cc(Br)cc(Br)c1O | 33.6 | 105% | 49% | 68.2 | 46.1 | -1.34% (active) | 39 | 50.5 | 81.9 | 
CCOc1ccc(Br)cc1/C=N\N=C\c1cc(Br)ccc1OCC | 109 | 107% | 98.5% | 117 | 103 | 93.8% | 104 | 105 | 115 | 109
CCCCC1C(=O)N(c2ccccc2)N(c2ccccc2)C1=O | 102 | 104% | 117% | 102 | 105 | 98.9% |  | 99.4 | 111 | 102
CC1(C)N=C(N)N=C(N)N1c1cccc(Br)c1 | 32.4 | 28.4% | 58.6% | 44.9 | 32.9 | 38.5% | 30.2 | 20.2 | 72.5 | 
CCOC(=O)C1OC1c1ccccc1 (stereo unspecified) | 103 | 112% | 92% | 103 | 98.7 | 98.8% | 101 | 101 | 110 | 99.6
O=[N+]([O-])c1ccc(O)c(S(=O)(=O)O)c1 | 98.1 | 104% | 98.6% | 105 | 102 | 97.3% | 97.5 | 98.2 | 116 | 
CCCCC(CC)COC(C)=O (stereo unspecified) | 109 | 111% | 91.2% | 106 | 99.6 | 97% | 103 | 97.4 | 108 | 
O=[N+]([O-])c1cccc(N=Nc2ccc(O)cc2O)c1 | 48 | 86.2% | 69.7% | 78.2 | 63.7 | 58.5% |  | 81.1 | 99.1 | 74.2
NC(CSC(c1ccccc1)(c1ccccc1)c1ccccc1)C(=O)O (stereo unspecified) | 34.3 | 14% | 64.9% | 49.8 | 14.1 | 19.7% | 48 | 38.2 | 57.9 | 
CCCCCCCCCCC(C)Br (stereo unspecified) | 104 | 109% | 97% | 103 | 103 | 101% | 104 | 94.3 | 112 | 
Sc1ccc(Nc2c3ccccc3nc3ccccc23)cc1 | 79.4 | 88.6% | 61.9% | 79.8 |  | 76.5% | 63 | 88.5 | 101 | 56.6
CC(C(=O)O)(C1CCCCC1)C1(O)CCCCC1 (stereo unspecified) | 104 | 101% | 85.2% | 111 |  | 94.9% | 113 | 95.3 | 107 | 
